The structures appear in SMILES notation. Hit rate of the full screen: of about 350,000 compounds, about 31,000 (8.9%) were called active. A call without a number means that no potency is given here. Inconclusive results (about 15%) are left out. Many of the other results were omitted from the sample, so actives are more common in it than they were. Values without a mark were called inactive. Calls come from the whole dose curve; as a rule, active = well fitted inhibition curve with a large enough effect; inconclusive = small, poorly fitted or top-dose-only effect; inactive = no such curve, though single readings can be large or run the other way.
Potency is the fitted concentration of half-maximal effect.

Histone-lysine N-methyltransferase EHMT2 (Homo sapiens), sequence (Q96KQ7 913-1193 limits assumed): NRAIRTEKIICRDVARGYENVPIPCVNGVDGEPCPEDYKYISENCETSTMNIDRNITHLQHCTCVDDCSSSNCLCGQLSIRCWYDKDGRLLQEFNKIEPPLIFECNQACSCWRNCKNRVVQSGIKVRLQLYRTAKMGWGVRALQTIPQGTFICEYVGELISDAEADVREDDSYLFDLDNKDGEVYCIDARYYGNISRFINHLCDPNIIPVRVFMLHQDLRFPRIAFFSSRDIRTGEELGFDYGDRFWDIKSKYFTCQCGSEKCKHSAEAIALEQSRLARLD

The assay has as its target Histone-lysine N-methyltransferase EHMT2 (Homo sapiens) (UniProt Q96KQ7). Nature of the assay: qHTS Assay for Inhibitors of Histone Lysine Methyltransferase G9a. Note: nearly all actives have a fitted effect of over 75% in size. Conditions: G9a H3K9 monomethylation, AlphaScreen, 2 h; series mostly up to 59 µM. The text has this:
Methylated lysines, on the N-terminal tails of histone proteins serve as epigenetic markers to recruit factors that can then modify local chromatin structure to lead to functional consequences. G9a and other members of the SUV39 family of the SET domain-containing superfamily of histone lysine methyltransferases (HMT) have been identified to specifically methylate Lys9 of histone H3 (H3K9). G9a catalyzes the mono- and di-methylation of H3K9 in mammalian euchromatic regions, where the resulting H3K9me2 is indicative of transcriptional repression. […] The inhibition of G9a will result in transcriptional activation and work synergistically with DNA methyltransferase and histone deacetylase inhibitors, to kill cancer cells. This qHTS assay for identification of G9a inhibitors is a chemiluminescence based AlphaScreen (PerkinElmer). Methylation of biotinylated-histone peptide is measured through specific antibody-based detection, in conjunction with streptavidin-coated donor and anti-IgG antibody-coated acceptor beads. The method is particularly well suited for detection of inhibitors acting by the desired histone peptide competitive mechanism and is applicable to testing other HMTs. Although AlphaScreen has significant advantages with its utility in a variety of epigenetic target assays, the primary screening data provided in this deposition should be used with caution due to the prevalence of screening artifacts. An AlphaScreen counterscreen is highly recommended to be run against any putative actives to eliminate non specific artifacts. Alternatively, one can use other AlphaScreen assays in PubChem to filter out promiscuous hits. Quinn et al. A chemiluminescence-based method for identification of histone lysine methyltransferase inhibitors. Mol Biosyst 6(5): 782-8. 2010. PMID: 20567762 [2] Baell,Holloway. New substructure filters for removal of pan assay interference compounds (PAINS) from screening libraries and for their exclusion in bioassays. J Med Chem. 53(7):2719-40. 2010. PMID: 20131845 NIH Molecular Libraries Probe Production Network [MLPCN] NIH Chemical Genomics Center [NCGC] Structural Genomics Consortium (SGC) NIH Grant: 5U54 MH084681-02
To each well of a 1,536w plate, 2ul of HMT enzyme (final 20nM) were added, using a nanoliter dispenser. The G9a- and GLP-inhibitor BIX-01294 (CID: 25150857) are used as an intraplate control, with a 16-point titration in duplicate. A Kalypsys pin-tool transferred 23nl of library compound solution in DMSO to each well. Following a 15 min incubation of enzyme with compounds at room temperature, 1ul mixture of b-H3K9 peptide substrate (final 500nM) and SAM cofactor (final 20uM) were added. Reactions were allowed to proceed at room temperature for 2 hours. Methylated b-H3K9 peptide product was detected with 0.5 ug/mL rabbit polyclonal anti-monomethyl histone H3K9 antibody (Abcam Inc., Cambridge, MA) and 20 ug/mL each streptavidin-coated donor and anti-rabbit IgG acceptor AlphaScreen beads. Antibody and beads were added in a 1ul dispense, for a final volume of 4ul, and plates were incubated, protected from the light, for 10 min at room temperature. Microplates were then read on an EnVision multilabel plate reader using the 1,536 plate HTS AlphaScreen aperture (excitation time 80 ms, measurement time 240 ms).
Take `CCOc1ccc(N/C(N)=N/c2nc(C)c(C)c(=O)[nH]2)cc1`: the Potency was 50.1 µM (active).
Turning to `COc1ccc(COCC(O)CN2CCC(C(N)=O)CC2)cc1` (stereo unspecified), the activity, negative = inhibition was 3.3% [at 102 µM].
Turning to `CC(=O)c1sc(NC(=O)C2=NN(c3ccccc3)C(=O)CC2)nc1C`, the Potency is 25.1 µM (active).
Take `CCn1c(SCC(=O)Nc2nc(C)cs2)nnc1C(C)NC(=O)c1ccccc1` (stereo unspecified): the Potency result was “inactive”.
`COc1ccc(S(=O)(=O)N2CCOCC2)cc1NC(=O)c1ccc(OCC(C)C)c(OC)c1`: the activity, negative = inhibition was 22.9% [at 2.33 µM].
As for `Cc1ccc(S(=O)(=O)N(CC(=O)NCc2ccco2)c2ccccc2C)cc1`, the Potency entry is “inactive”.
On the same count and under the same terms, with `COc1ccc2c(c1)C(C)=CC(C)(C)N2C(=O)CNCc1ccc2c(c1)OCO2` the figure was 28.2 µM (active).
The same measure, in the same setting: to `COc1cc2c(=O)c(S(=O)(=O)c3ccc(C(C)C)cc3)cn(Cc3ccccc3C)c2cc1OC` belongs “inactive”; to `Nc1nc(SCC(=O)Nc2ccc(Cl)cc2C(F)(F)F)n[nH]1`, “inactive”.
On to `COc1ccc(CCn2c(=N)c(C(=O)NCC3CCCO3)cc3c(=O)n4cccc(C)c4nc32)cc1OC` (stereo unspecified), for which the Potency entry is “inactive”.
Take `CC1CCCC(C)N1C(=O)COC(=O)COc1ccccc1C#N` (stereo unspecified): the Potency result is “inactive”.
With `Cc1ccsc1CN(C(=O)c1oc2ccc(Br)cc2c1C)C1CCS(=O)(=O)C1` (stereo unspecified), the Potency result is “inactive”.
With `O=C(CN1CCSc2ccccc21)N1CCN(c2ccccc2)CC1`, the Potency entry was “inactive”.
On to `COC(=O)c1nc(NC(=O)c2ccc(C(C)(C)C)cc2)n[nH]1`, for which the Potency is 31.6 µM (active).
As to `Cc1cc(C(=O)COc2ccccc2[N+](=O)[O-])c(C)n1-c1cccc(S(=O)(=O)N2CCOCC2)c1`, the Potency entry was “inactive”.
As to `S=C(NCc1ccco1)NCc1ccccc1Cl`, the Potency entry is “inactive”.
Still for that read-out and setting: with `CCn1nnnc1SCC(=O)Nc1ccc(N(C)C)cc1` the figure was 28.2 µM (active); with `COC(=O)c1ccc(NC(=O)c2cccc3c2C(=O)N(C2CCCCC2)C3)cc1`, “inactive”; with `Cc1ccc(C)n1-c1nnc(N2CCC(C(=O)NCc3ccccc3Cl)CC2)s1`, “inactive”.
In the case of `CC(C)(C)n1ncc2c(=O)n(Cc3c(Cl)cccc3Br)cnc21`, the activity, negative = inhibition is -12.6% [at 2.33 µM].
Consider `CCOc1cc(/C=C2/C(=N)N3OC(C)=CC3=NC2=O)ccc1OC`, for which the activity, negative = inhibition was -30.7% [at 102 µM].
In the case of `Cc1cccc(S(=O)(=O)c2cn(Cc3ccccc3)c3cc(N4CCOCC4)c(F)cc3c2=O)c1`, the Potency result was “inactive”.
`Cc1cc(O)c(NC(=O)c2ccc(C)c([N+](=O)[O-])c2)cc1C`: the Potency entry is “inactive”.
`CCc1ccccc1N1C(=O)C2C3CC(=O)C(c4ccccc43)C2C1=O` (stereo unspecified): the Potency entry is “inactive”.
Still for that read-out and setting: with `CN(Cc1ccc(F)cc1)C(=O)COc1ccc2ccccc2c1` the entry was “inactive”; with `Cc1ccc(N/C=C/C(=O)c2ccccc2)cc1C`, “inactive”.
